MCF10A rereplic – A quantitative high throughput screen for small molecules that induce DNA re-replication in MCF 10a normal breast cells; hit rate 2.9% among 350,000; MCF 10A DNA re-replication, Hoechst nuclear intensity, 48 h; Potency, µM (highest dose often 46.1 µM), inactives show at the top dose activity, positive = re-replication, hits mostly activators; also: % of control where 0% means no effect; nearly all actives have a fitted effect of over 50% in size
ELG1 repair inh – qHTS screen for small molecules that inhibit ELG1-dependent DNA repair in human embryonic kidney (HEK293T) cells expressing luciferase-tagged ELG1. Potency, µM (series often up to 46.1 µM), inactives show top-dose activity change, negative = inhibition, actives largely listed as inhibitors. HEK293T ELG1-luciferase reporter, luminescence, 16 h; DNA damage induced by 5-fluorouridine. hit rate 2.3% among 330,000. AID 504467, 2011; also: % is scaled to controls: 0 for no effect and ±100 for the full control effect; nearly all actives have a fitted effect of over 55% in size
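Reporter activity after DNA damage by 5-fluorouridine is monitored. Compound-treated cells incubate 16 hr at 37 °C, then ONE-Glo is added for 30 min before luminescence reading.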
KB-V1 cytotox – qHTS assay for MDR1-selective chemotherapeutics: Primary screen using the drug-selected MDR subline cells KB-V1 | KB-V1 MDR cells viability, CellTiter-Glo, 72 h | Potency, µM (doses to about 46.1 µM), actives largely listed as cytotoxic | hit rate 3.4% among 400,000 | AID 1347076, 2019; also: % is scaled to controls: 0 for no effect and ±100 for the full control effect; nearly all actives have a fitted effect of over 60% in size
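Luminescent ATP read-out (CellTiter-Glo, 10 min) measures survival of drug-selected KB-V1 MDR cells after 72 h, 37 degrees C compound exposure. Medium: phenol-red-free DMEM, 10% FBS. Values from fitted concentration-response curves.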
SW480 rereplic – A quantitative high throughput screen for small molecules that induce DNA re-replication in SW480 colon adenocarcinoma cells | SW480 DNA re-replication, Hoechst DNA content imaging, 48 h | Potency, µM (doses to about 46.1 µM), for inactives: at the top dose re-replication activation, actives largely listed as activators | hit rate 1.8% among 340,000; also: % of control where 0% means no effect; nearly all actives have a fitted effect of over 55% in size
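DNA re-replication was detected as more nuclei of elevated Hoechst intensity after 48 hr exposure to compound (23 nL pinned per well of 250 cells).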
KB-3-1 tox – qHTS assay for MDR1-selective chemotherapeutics: Primary screen using the parental adenocarcinoma cell KB-3-1. KB-3-1 viability, CellTiter-Glo ATP luminescence, 72 h. Potency, µM (highest dose often 46.1 µM), actives largely listed as cytotoxic. hit rate 1.4% among 400,000; also: % is scaled to controls: 0 for no effect and ±100 for the full control effect; nearly all actives have a fitted effect of over 60% in size
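Cytotoxicity in the drug-sensitive parental line KB-3-1 was scored as loss of CellTiter-Glo luminescence following 72 h incubation with compound. Values come from curve fitting of normalized concentration-response data.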
An asterisk follows results filed as active; i = inactive; ? = inconclusive; nt = not tested or not shown; [ ] = dose if it differs, or a comment. Only some compounds are listed: those with a hit (about 8.1% of all), similar ones and a draw of the others. Calls follow the shape of the dose curve; as a rule, active = well fitted curve in the direction sought with a large enough effect; inconclusive = small, poorly fitted or top-dose-only effect, or another doubt; inactive = no such curve, though single readings can be large; an effect the other way counts as inactive or inconclusive. Potency is read from the fitted curve at half-maximal effect.

SMILES	MCF10A rereplic	ELG1 repair inh	KB-V1 cytotox	SW480 rereplic	KB-3-1 tox
Cc1cc(C)nc(NC(=O)c2c(F)c(F)c(F)c(C(=O)Nc3cc(C)cc(C)n3)c2F)c1	8.2µM*	nt	i	?	?
Cc1nn(-c2ccccc2)c(C)c1NC(=O)COc1ccc(C#N)cc1	?	-15.2%	18.4µM*	3.8%	i
O=C(NC1CC1)C1CCCN1S(=O)(=O)c1ccc2ccccc2c1 (stereo unspecified)	6.0%	-13.6%	?	?	16.4µM*
CS(=O)(=O)N1N=C(c2ccccc2)CC1c1ccc2nccnc2c1 (stereo unspecified)	?	13.3%	20.6µM*	-1.3%	i
COc1ccc(C2=NOC(C(=O)Nc3ccc(C(C)=O)cc3)C2)cc1OC (stereo unspecified)	16.8%	?	14.6µM*	-8.4%	i
C/C(=N\O)C(C)(C)Nc1cccc(Br)c1	-2.3%	11.6µM*	i	-0.5%	i
CC(=O)Nc1cc(N=Cc2ccc(O)cc2O)c(Cl)cc1Cl	20.6µM*	-0.8%	i	?	i
CNc1nc(-c2cccs2)cc(C(F)(F)F)c1C#N	18.4µM*	20.3%	i	5.8µM*	i
Cc1ccc(C)c(NC(=O)C2(C)CC3c4ccccc4C2c2ccccc23)c1 (stereo unspecified)	0.1%	12.3%	i	13.1%	i
CCN(CC)CCNc1nc2cc(OC)c(OC)cc2c2nc(-c3ccccc3)nn12	18.6%	?	9.2µM*	17.5%	16.4µM*
C[n+]1c(-c2ccccc2)cc2c(=Cc3ccc([N+](=O)[O-])cc3)c3ccccc3n21	9.4%	nt	?	29.5%	?
C[C@@H](c1ccccc1)N1C[C@H](COCc2ccccc2)Oc2cc(N3CC[C@@H](O)C3)ccc2S1(=O)=O	nt	nt	i	nt	i
COc1ccc(CNc2ccc3c(c2)ncn3C)cc1OC	24.5%	-1.9%	?	10.3µM*	?
CSc1ccccc1NC(=O)Cc1ccccc1[N+](=O)[O-]	10.2%	-6.8%	i	-22.4%	i
CN(C(=O)CSc1nc2ccc(NC(=O)COc3ccc(Cl)cc3)cc2s1)c1ccccc1	nt	nt	20.6µM*	nt	?
Cc1ccc(S(=O)(=O)N2C(=O)c3cccc4cccc2c34)cc1	9.2µM*	?	i	?	?
CC(=O)Oc1ccc(N(C(C)=O)S(=O)(=O)c2cccs2)c2ccccc12	?	14.6µM*	?	?	i
COc1ccccc1C(=O)NNC1CC(=O)N(c2ccc3c(c2)OCCO3)C1=O (stereo unspecified)	-11.4%	-0.5%	i	-5.8%	i
CC(C)c1ccc(N2C(=O)CSC23C(=O)N(Cc2ccccc2)c2ccccc23)cc1 (stereo unspecified)	nt	nt	11.6µM*	nt	?
Cc1ccc(CNc2ccc3c(c2)ncn3C)cc1	1.1%	?	i	-3.5%	i
COc1ccc(N2C(=O)C(Cl)=C(Nc3ccccc3OC)C2=O)cc1	4.9%	1.1%	i	0.2%	i
CCn1cnc2cc(NCc3ccc(Cl)cc3)ccc21	10.2%	?	i	0.2%	i
COc1cccc(Cn2ncc3c4sc(SC)cc4n(C)c3c2=O)c1	nt	nt	i	nt	i
Cc1nn(CCc2nn[nH]n2)c2nc(-c3ccc(C4CCCCC4)cc3)cc(C(F)(F)F)c12	11.6µM*	12.9%	i	-3.2%	i
C/C(=N\NC(=O)c1c[nH]c2ccccc12)c1ccc(C)s1	15.4%	?	i	4.3%	i
SMILES	MCF10A rereplic	ELG1 repair inh	KB-V1 cytotox	SW480 rereplic	KB-3-1 tox
C[C@@H]1CN([C@H](C)CO)C(=O)c2cc(NC(=O)Nc3ccc(C(F)(F)F)cc3)ccc2O[C@H]1CN(C)Cc1ccc(Cl)c(Cl)c1	?	?	?	28.0%	?
COc1ccc(NC(=O)CN(C)C(=O)CCSc2ccc(F)cc2)cc1	7.9%	-27.1%	?	-0.4%	i
N=C1SCC(=O)N1c1ccc(Cl)cc1	-0.2%	4.5%	?	?	14.6µM*
COC(=O)c1cc(NC(=O)Nc2cccc(Cl)c2)ccc1Cl	-1.7%	-0.9%	23.1µM*	0.1%	i
Fc1ccc(-c2ccnc3nc(N4CCOCC4)nn23)cc1	-1.3%	-3.3%	i	-0.4%	i
CCOc1ccc(/C=N/NC(=O)c2cc3c(OC)cc(OC)cc3[nH]2)cc1OC	?	23.1µM*	i	?	i
COc1ccc(C2=C(C)C(=NCc3ccc(OC(C)C)cc3)NS2(=O)=O)cc1	nt	nt	i	nt	i
COc1ccc(NC(=O)c2cccc(S(=O)(=O)N(C)c3ccccc3)c2)cn1	16.0%	?	3.26µM*	-0.9%	?
CCOc1ccc(Nc2nnc(SCc3nc4ccccc4c(=O)[nH]3)s2)cc1	10.3µM*	17.5%	i	12.7%	i
CSc1nc(N)nc(SCCS(=O)(=O)c2ccc(Cl)cc2)c1C#N	13µM*	-2.6%	?	?	i
O=C(/C=C/c1ccccc1[N+](=O)[O-])N1CCN(C(=O)c2ccco2)CC1	-31.1%	6.5%	i	3.7%[1.84 µM]	i
Cc1ccc(C)c(OCc2cc(C(=O)N3C[C@@H](C)O[C@@H](C)C3)no2)c1	?	?	?	0.4%	i
CCn1c2ccccc2c2cc([N+](=O)[O-])ccc21	12.6%	0.7%	?	-98.9%	?
Cc1cccc(NC(=O)C2(C)CC3c4ccccc4C2c2ccccc23)c1C (stereo unspecified)	7.9%	-1.1%	7.31µM*	-83.2%	?
COc1ccccc1NC(=O)CSc1nc2nc(C)cc(C)c2c(=O)[nH]1	?	12.6%	i	0.4%	i
CC1CCN(c2nc3ccc(C(=O)NCCc4ccc(S(N)(=O)=O)cc4)cc3s2)CC1	nt	nt	?	nt	i
CCOC(=O)N1CCN(Cc2cc(=O)oc3ccc(Cl)cc23)CC1	6.0%	4.1%	18.4µM*	-17.0%	i
Cc1cc(C)nc(/N=C/c2c(O)n(C)c(=O)n(C)c2=O)n1	nt	9.3%	nt	nt	nt
CCc1ccccc1NC(=O)CSC1=C(C#N)C(c2ccc(O)c(OC)c2)C2=C(CCCC2=O)N1 (stereo unspecified)	16.4µM*	-29.4%	i	?	?
CCn1c2ccccc2c(=O)c2ccccc21	23.1µM*	-10.1%	i	23.1µM*	i
Cc1ccc(C(=O)N2CCN(c3cc(=O)[nH]nc3-c3ccccc3)CC2)cc1	9.3%	-11.4%	i	-6.8%	i

Bioassay records: PubChem BioAssay, National Center for Advancing Translational Sciences (NCATS)
